{"source": "PubChem BioAssay AID493168", "about": "(National Center for Advancing Translational Sciences (NCATS), 2011)", "note": "Inconclusive results are not listed. Values without a mark were called inactive. The source made the active and inactive calls. Calls come from the whole dose curve; as a rule, active = well fitted inhibition curve with a large enough effect; inconclusive = small, poorly fitted or top-dose-only effect, or effect the other way; inactive = flat fitted curve, though single readings scatter. Potency is the fitted concentration of half-maximal effect."}
{"target": "Ubiquitin carboxyl-terminal hydrolase 2 (Homo sapiens) (UniProt O75604)", "sequence (O75604 whole entry, looked up)": "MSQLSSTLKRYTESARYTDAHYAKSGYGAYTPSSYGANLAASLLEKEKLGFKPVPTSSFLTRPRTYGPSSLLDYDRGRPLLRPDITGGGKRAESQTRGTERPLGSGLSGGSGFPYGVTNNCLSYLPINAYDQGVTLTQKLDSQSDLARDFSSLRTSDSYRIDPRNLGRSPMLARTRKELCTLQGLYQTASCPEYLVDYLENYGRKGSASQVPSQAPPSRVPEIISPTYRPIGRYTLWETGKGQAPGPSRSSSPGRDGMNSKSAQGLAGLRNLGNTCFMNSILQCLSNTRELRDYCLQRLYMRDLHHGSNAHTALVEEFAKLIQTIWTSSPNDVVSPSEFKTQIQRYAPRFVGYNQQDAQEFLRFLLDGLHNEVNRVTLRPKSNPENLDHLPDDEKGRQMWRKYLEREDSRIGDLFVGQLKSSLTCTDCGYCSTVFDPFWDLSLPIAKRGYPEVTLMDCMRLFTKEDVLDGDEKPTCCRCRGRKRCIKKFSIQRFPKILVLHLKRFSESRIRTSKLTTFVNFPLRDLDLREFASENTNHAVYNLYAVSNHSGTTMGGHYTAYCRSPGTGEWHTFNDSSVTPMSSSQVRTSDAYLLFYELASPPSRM", "experiment": "Confirmation Assay for Inhibitors of Ubiquitin-specific Protease USP2a Using CHOP2 as the Reporter; note: nearly all actives have a fitted effect of over 55% in size;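 for activity change, negative = inhibition: plate controls were DMSO wells for no effect and full inhibition by NEM control for full effect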", "details": "USP2 core, Ub-CHOP2 coupled reporter fluorescence; series mostly up to 38.3 µM; activity change, negative = inhibition: at the top concentration", "outline": "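USP2 core (10 nM final) was preincubated with compound for 30 min at RT in Tris-HCl pH 8.0, CaCl2, beta-mercaptoethanol, CHAPS. Ub-CHOP2 and reporter substrate (25 nM final each) were added, and fluorescence (Ex 485/Em 531 nm) was read after 60 min.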", "units": {"activity change, negative = inhibition": "%"}}
{"smiles": "NC1=NC(=O)/C(=C/c2cccc(-c3ccc(S(N)(=O)=O)cc3)c2)S1", "Potency": "9.27 µM (active)"}
{"smiles": "Cc1c(NC(=O)c2ccc(COc3ccc4ccccc4c3)o2)c(=O)n(-c2ccccc2)n1C", "activity change, negative = inhibition": -11.8}
{"smiles": "CCCCC(CC)CN=C(N)NC(N)=NCCCCCCN=C(N)NC(N)=NCC(CC)CCCC", "note": "(centres undefined)", "Potency": "4.65 µM (active)"}
{"smiles": "Nc1c(C(=O)Nc2ccc(Cl)cc2)oc2ccccc12", "activity change, negative = inhibition": -4.81}
{"smiles": "O=C(Nc1ccc(N2CCCC2)cc1)c1ccc(Br)cc1", "Potency": "16.5 µM (active)"}
{"smiles": "O=C(c1ccc([N+](=O)[O-])cc1)N(Cc1ccc(Cl)cc1)N1C(=O)CCCC1=O", "activity change, negative = inhibition": -1.63}
{"smiles": "CCCCOC1(c2ccccc2)NC(=S)NN=C1c1ccccc1", "note": "(centres undefined)", "activity change, negative = inhibition": 2.46}
{"smiles": "CCOC(=O)N1CCN(C(=O)c2cc3c(ccc4ccccc43)oc2=O)CC1", "activity change, negative = inhibition": 0.893}
{"smiles": "CCOc1ccc(-c2ccc(/C=C3/C(=N)N4C(C)=CSC4=NC3=O)o2)c([N+](=O)[O-])c1", "activity change, negative = inhibition": -9.31}
{"smiles": "COc1ccc(O)c(-c2cc(-c3ccc(F)cc3)n[nH]2)c1", "activity change, negative = inhibition": -4.2}
{"smiles": "Cc1onc(-c2ccccc2)c1C(=O)N1CCN(C)CC1", "activity change, negative = inhibition": 3.09}
{"smiles": "CCOC(=O)N1CCN(C(=O)CN(c2ccc(Oc3ccccc3)cc2)S(C)(=O)=O)CC1", "activity change, negative = inhibition": -1.27}
{"smiles": "COCc1c(C(=O)OCC(=O)c2c(N)n(CC(C)C)c(=O)n(C)c2=O)oc2ccccc12", "activity change, negative = inhibition": -3.99}
{"smiles": "CN(C)c1ccc(NC(=O)CSCc2nc3c(nnn3Cc3ccc(F)cc3)c(=O)[nH]2)cc1", "activity change, negative = inhibition": 1.9}
{"smiles": "O=C(COC(=O)c1ccc(F)c(S(=O)(=O)N2CCOCC2)c1)c1ccccc1", "activity change, negative = inhibition": 0.56}
{"smiles": "CC1(C)CC(=O)C2=C(C1)Oc1ncn(CCCO)c(=N)c1C2c1ccccc1", "note": "(centres undefined)", "activity change, negative = inhibition": -1.72}
{"smiles": "O=C(NC(=S)N1CCCc2ccccc21)c1ccc([N+](=O)[O-])cc1", "activity change, negative = inhibition": -6.36}
{"smiles": "Cc1nc2cc3ccccc3cc2c(=O)[nH]1", "activity change, negative = inhibition": 2.06}
{"smiles": "COC(=O)N/N=C\\c1cc(Br)ccc1OCc1ccccc1", "activity change, negative = inhibition": -1.87}
{"smiles": "CCOC(=O)C1CCN(CC(O)COc2ccc(C(C)(C)C)cc2)CC1", "note": "(centres undefined)", "activity change, negative = inhibition": 0.593}
{"smiles": "O=S(=O)(NC1CCSc2ccccc21)c1ccccc1", "note": "(centres undefined)", "activity change, negative = inhibition": -6.24}
{"smiles": "COc1cc(/C=C/C(=O)OCC(=O)NC(=O)NCc2ccco2)ccc1OC(F)F", "activity change, negative = inhibition": -5.33}
{"smiles": "Cc1n[nH]c(C)c1S(=O)(=O)N1CCCC(C(=O)Nc2nccs2)C1", "note": "(centres undefined)", "activity change, negative = inhibition": 1.19}
{"smiles": "CCOC(=O)c1sc(NC(=O)Nc2ccccc2)cc1C", "activity change, negative = inhibition": 2.01}
{"smiles": "CC(C)(C)C1CCC(=NNC(=O)CN(c2ccccc2)S(C)(=O)=O)CC1", "note": "(centres undefined)", "activity change, negative = inhibition": -1.87}
{"smiles": "O=C1CCCc2nc(N3CCN(c4ccccc4)CC3)ncc21", "activity change, negative = inhibition": -1.03}
{"smiles": "Nc1ccc2nc(-c3cccc(-c4nc5ccc(N)cc5[nH]4)c3)[nH]c2c1", "activity change, negative = inhibition": -6.9}
{"smiles": "COc1ccc(CCN2CC(C#N)=C3c4cc(OC)c(OC)cc4CCN3C2)cc1OC", "activity change, negative = inhibition": -0.858}
{"smiles": "CCC(CO)Oc1cc(NCc2cccc(C)c2)c2ncn(C(C)C)c2c1", "note": "(centres undefined)", "activity change, negative = inhibition": 6.16}
{"smiles": "COc1ccc(Cl)cc1S(=O)(=O)Nc1cccc(C(=O)O)c1", "activity change, negative = inhibition": 0.617}
{"smiles": "Cc1cc(NC(=O)COC(=O)CCCOc2ccc(Cl)cc2C)no1", "activity change, negative = inhibition": -1}
{"smiles": "O=C(NCc1ccccc1)C1CCC1", "activity change, negative = inhibition": 1.49}
{"smiles": "C#CCOCCOCCOCCNc1nc(N2CCN(C(=O)CCCCCCCCCCNC(=O)Cn3cc(C[C@@H](C)O)nn3)CC2)nc(N2CCN(C(=O)CCCCCCCCCCNC(=O)[C@@H]([C@H](C)CC)n3cc(CCCCCN)nn3)CC2)n1", "Potency": "11.7 µM (active)"}
{"smiles": "COC(=O)c1[nH]c2cc(OC)ccc2c1N", "activity change, negative = inhibition": 3.18}
{"smiles": "CCOC(=O)C1=CN(Cc2cccc(F)c2)S(=O)(=O)NC1c1ccc(Br)cc1F", "note": "(centres undefined)", "activity change, negative = inhibition": -4.73}
{"smiles": "Cc1ccccc1N=C1NC(=O)CS1", "activity change, negative = inhibition": 4.13}
{"smiles": "Cc1ccc(/C(O)=C/C(=O)C(=O)NNC(=O)C(O)(c2ccccc2)c2ccccc2)cc1", "Potency": "14.7 µM (active)"}
{"smiles": "CCOC(=O)C1CCCN(C(=O)c2cc(-c3ccco3)nc3ccccc23)C1", "note": "(centres undefined)", "Potency": "18.5 µM (active)"}
{"smiles": "COc1cccc(C(=O)NC(C)c2ccc(-c3ccccc3)cc2)c1OC", "note": "(centres undefined)", "activity change, negative = inhibition": -3.09}
